Test results from PubChem BioAssay AID2289 (National Center for Advancing Translational Sciences (NCATS), 2010).
Screen size: about 340,000 compounds; about 3,300 (0.97%) were called active. Not shown: some 9% with an inconclusive outcome. Calls come from the whole dose curve; as a rule, active = well fitted inhibition curve with a large enough effect; inconclusive = small, poorly fitted or top-dose-only effect, or effect the other way; inactive = flat fitted curve, though single readings scatter. Some of the results follow.

assay: qHTS Assay for Modulators of miRNAs and/or Inhibitors of miR-21; details: HeLa miR-21-FLuc reporter, luciferase luminescence, 48 h; actives lower the signal; note: nearly all actives have a fitted effect of over 55% in size
In short: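 Luminescence from a firefly luciferase reporter carrying a miR-21 binding site downstream, stably expressed under a CMV promoter in HeLa cells that make miR-21 endogenously, reports miRNA modulation after 48 h compound exposure up to approximately 40uM final.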
Potency is the fitted concentration of half-maximal effect.

Potency, active:
C/C(=N\NC(=O)OC(C)(C)C)c1ccccc1Br 14.7 µM
CCOC(=O)c1cnn2c(C)cc(-c3ccc(F)cc3)nc12 4.14 µM
O=C(O)c1ccc(S(=O)(=O)c2ccc3c(c2)C(=O)N(NC(=O)c2ccccc2)C3=O)cc1 4.14 µM
COc1ccc(-c2cc(C(=O)N3CCCC3)no2)cc1OC 5.85 µM
COc1ccc(-c2cc(C(=O)N3CCCCCC3)no2)cc1OC 16.5 µM
COc1ccc(-c2cc(C(=O)N3CCCCC3)no2)cc1OC 7.36 µM
Cc1ccc(/C=C/C(=O)Nc2ncc(C)s2)o1 1.04 µM
Cc1csc(NC(=O)/C=C/c2ccc(C)o2)n1 5.21 µM
CCOC(=O)C(C)On1c(-c2ccc(Cl)cc2)nc2ccc([N+](=O)[O-])cc21 (stereo not given) 3.69 µM
Cn1ccc(C(=O)Nc2ccc(Br)cc2Br)n1 0.521 µM
O=C(Nc1ccccc1-c1ccccc1)c1cnccn1 13.1 µM
Cc1ccc(NC(=O)c2cnccn2)c(Br)c1 5.85 µM
O=C(Nc1ccccc1-c1ccccc1)c1ccc(=O)[nH]n1 14.7 µM
CN(C)CCCN(C(=O)c1sc2ccccc2c1Cl)c1nc2ccc(F)cc2s1 9.27 µM
CN(C)CCCN(C(=O)c1ccc2c(c1)OCCO2)c1nc2ccccc2s1 18.5 µM
CCc1ccc2nc(N(Cc3cccnc3)C(C)=O)sc2c1 16.5 µM
O=C(c1ccc2c(c1)OCCO2)N(Cc1cccnc1)c1nc2ccc(F)cc2s1 4.14 µM
Cc1cc(C)nc(SCc2csc(-c3ccccc3)n2)n1 1.65 µM
COc1ccccc1NS(=O)(=O)c1cccc(NC(=O)c2cc3ccccc3oc2=O)c1 4.65 µM
COc1ccc(S(=O)(=O)Nc2ccccc2OC)cc1NC(=O)c1cc2ccccc2oc1=O 6.56 µM
COc1ccc(Cl)cc1NC(=O)Cn1ccn(Cc2ccc(C)cc2)c(=O)c1=O 7.36 µM
COCCNC(=O)c1cc(-c2cccc(Cl)c2)on1 4.14 µM
O=C(NCCN1CCOCC1)c1cc(-c2cccs2)on1 14.7 µM
O=C(NCCCN1CCOCC1)c1cc(-c2cccs2)on1 16.5 µM
COCCNC(=O)c1cc(-c2cccs2)on1 13.1 µM
O=C(NCCc1ccccc1)c1nc(-c2cccs2)no1 11.7 µM
COc1cc(/C=N/n2c(C)n[nH]c2=S)ccc1OCc1ccccc1 6.56 µM
COc1cc(/C=N/n2cnnc2)ccc1OCc1ccc(C)cc1 4.14 µM
COc1cc(/C=N/n2cnnc2)ccc1OCc1ccccc1 18.5 µM
Cc1n[nH]c(=S)n1/N=C/c1ccccc1OCc1ccc(Cl)cc1 14.7 µM
Cc1n[nH]c(=S)n1/N=C/c1ccc(OCc2ccc(Cl)cc2Cl)cc1 16.5 µM
CCOC(=O)c1cccc(NC(=O)c2cc(CN3CCCC3)on2)c1 2.33 µM
Cc1cc(C)cc(NC(=O)c2cc(CN3CCCC3)on2)c1 11.7 µM
COc1ccc2c(Sc3ccccc3)c(C(=O)NCCc3ccc(Cl)cc3)[nH]c2c1 0.464 µM
O=C(NCCc1ccccc1)c1ccc(Cl)cc1[N+](=O)[O-] 8.26 µM
O=C(NCCc1ccccc1)c1cccc([N+](=O)[O-])c1 8.26 µM
COc1ccc(C2N=C(c3ccccc3)NO2)cc1OC (stereo not given) 5.21 µM
N#Cc1ccc(C2N=C(c3ccccc3)NO2)cc1 (stereo not given) 0.585 µM
Clc1ccc(OCc2noc(-c3ccsc3)n2)c(Cl)c1 4.14 µM
COc1ccccc1-c1nc(COc2ccc(Cl)cc2Cl)no1 7.36 µM
COc1ccccc1/C=C/C=N/n1c(-c2ccccn2)n[nH]c1=S 8.26 µM
CCOC(=O)c1c(C)oc2cc(Cl)c(O)c(CN(C)C)c12 14.7 µM
C/C(=N/NC(=O)c1ccc(Br)o1)c1ccc(C)o1 10.4 µM
O=C(N/N=C/c1ccc(Br)cc1)c1ccc(Br)o1 3.29 µM
COc1ccccc1OCc1nc(-c2cccc(C)c2)no1 6.56 µM
COc1cccc(-c2noc(COc3ccccc3Cl)n2)c1 16.5 µM
Cc1ccc(OCc2nc(-c3ccccc3)no2)cc1 5.21 µM
CSc1nc(O)c(/C=C2\C=Nc3ccccc32)[nH]1 16.5 µM
COc1cccc2c1C(=O)O/C2=C/c1ccc2c(c1)OCO2 0.233 µM
COc1ccc(/C=C2\OC(=O)c3c(OC)cccc32)cc1OC 2.93 µM
COc1cc(/C=C2\OC(=O)c3c(OC)cccc32)ccc1O 7.36 µM
COc1cccc(/C=N/NC(=O)c2cccc(N3CCCC3=O)c2)c1 5.85 µM
c1csc(-c2nc(N3CCCCC3)no2)c1 2.93 µM
CCOC(=O)c1sc(=NC(=O)c2ccc(Cl)s2)n(C)c1C 0.233 µM
Cc1ccc2c(c1)sc(=NC(=O)c1cccs1)n2C 0.0521 µM
CCOC(=O)c1sc(=NC(=O)c2cccs2)n(C)c1C 0.293 µM
CCOC(=O)c1sc(=NC(=O)c2ccccc2Br)n(C)c1C 1.04 µM
O=C(NC(N1CCOCC1)C(Cl)(Cl)Cl)c1ccco1 (stereo not given) 2.93 µM
O=C(CCc1ccc(S(=O)(=O)NC2CCCCC2)cc1)NCc1ccccn1 7.36 µM
Cc1cc(-n2c(SCc3ccccc3F)nc3[nH]ncc3c2=O)ccc1Cl 4.65 µM
O=c1c2c3c(sc2ncn1-n1cccc1)CCCCC3 11.7 µM
COc1ccc(OC)c2nc(-c3ccc4c(c3)OCO4)ccc12 0.736 µM
CC(=O)c1cc2c(C)c(C(=O)c3ccccc3)oc2cc1O 0.521 µM
Cc1c(C(=O)c2ccccc2)oc2ccc3ccccc3c12 2.93 µM
CCN(CC)S(=O)(=O)c1ccc(-c2cn3ccc(C)cc3n2)cc1 0.927 µM
